Experimental data from PubChem BioAssay.
Activity calls are given as the source filed them.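 The calls were made as follows, unless noted: active = fluorescence slope after compound addition differing from the mean of all screened samples at 99.7% confidence, in either direction; inactive = the rest.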

Tests used:
[1] = inhibitors of TNFa-induced NFkB p65 translocation, primary screen, imaging, HUVEC, MLSMR starter and 10KST1 sets (AID 438;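 active = inhibition above 20% together with a positive visual image hit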;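 also: compound added about 3h40 before a 20 min TNFalpha stimulation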;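 as to inhibition: signal is the nuclear over cytoplasmic p65 intensity ratio per well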); details: HUVEC TNFa-induced p65 nuclear translocation; cell count: measured here: nuclei count (cytotoxicity indicator), at 2.08 µM; inhibition: at 2 µM, stronger effect = higher value, 0% TNFa-plus-vehicle, 100% no-TNFa wells
[2] = inhibitors of mutant huntingtin aggregation, primary screen, imaging, exon1htt(103Q)mCFP cells, high-content imaging (AID 483;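 active = visual image review flags a hit and inhibition of aggregation exceeds 20%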;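 also: compound exposure lasted 3 days before fixation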;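 as to nuclei count: percent of the per-plate median nuclei count of sample wells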); details: exon1htt(103Q)mCFP cell line, aggregate imaging, at 2 µM; inhibition of aggregation: stronger effect = higher value; nuclei count: measured here: cell count, toxicity
[3] = inhibitors of E-selectin induction by TNFa, primary screen, imaging, HUVEC, immunofluorescence, MLSMR starter and 10KST1 sets (AID 487;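 active = visually confirmed hit in the image check and inhibition above 20%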;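 as to inhibition: signal is fraction of cell area covered by stained E-selectin grains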;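 as to nuclei count: 100% = median nuclei count of all wells on the same plate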); details: HUVEC TNFalpha-induced E-selectin immunofluorescence imaging, at 2 µM; inhibition: stronger effect = higher value; nuclei count: measured here: cell number, toxicity
[4] = target: Voltage-gated potassium channel subunit beta-2 (Rattus norvegicus) (UniProt P62483); experiment: KvBeta enzyme negative modulators, primary screen, biochemical, NADPH fluorescence (AID 622;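 active = fluorescence slope higher than the sample average by over 3 SD, cut at about -0.22 in these data, passing the limit was not always enough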;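 also: slope of raw intensity against log time taken from 70 to 1610 s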); details: recombinant KvBeta, 4-cyanobenzaldehyde reduction, at 10 µM, stronger effect = higher value
[5] = target: Voltage-gated potassium channel subunit beta-2 (Rattus norvegicus) (UniProt P62483); experiment: KvBeta positive modulators, primary screen, biochemical, NADPH fluorescence (AID 623;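 active = NADPH fluorescence slope more negative than the mean of all samples by about 3 SD, 99.7% confidence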;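 also: fluorescence intensity change per second fitted from 20 to 320 s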); details: Recombinant KvBeta, NADPH fluorescence decrease slope, 10 min; at 10 µM; stronger effect = lower value
[6] = target: Alpha-2C adrenergic receptor (Homo sapiens) (UniProt P18825); experiment: modulators of alpha2C/GIRK thallium flux, primary screen, cell-based, HEK293 alpha2C/GIRK1/2 (AID 624); details: thallium flux BTC fluorescence, at 10 µM, actives lie on both sides;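 also: slope of fluorescence ratio to pre-addition baseline per second over 15 to 24 s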
[7] = inhibitors of Sendai virus-induced IRF3 signaling, primary screen, TLR/RLR signaling modifier project, cell-based, Sendai virus stimulus, luciferase, 10K MLSCN set (AID 602276;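 active = inhibition at or above 50% at 10 µM; inactive = inhibition below 50%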;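 also: firefly luciferase from ISG56 promoter only with Renilla not read in this screen; 0% = Sendai virus plus DMSO and 100% = medium plus DMSO without virus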); details: HEK293 RL24 IRF3 luciferase reporter, at 10 µM, stronger effect = higher value
[8] = inhibitors of poly I:C-induced TLR3 signaling, primary screen, cell-based, poly I:C stimulus, luciferase, 10K MLSCN set (AID 602277;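 active = inhibition of the reporter signal at or above 50%; inactive = inhibition below 50%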); details: HEK293-TLR3 RL24 IRF3 luciferase reporter, at 10 µM, stronger effect = higher value

Chain of Voltage-gated potassium channel subunit beta-2 (Rattus norvegicus) (P62483 whole entry, looked up): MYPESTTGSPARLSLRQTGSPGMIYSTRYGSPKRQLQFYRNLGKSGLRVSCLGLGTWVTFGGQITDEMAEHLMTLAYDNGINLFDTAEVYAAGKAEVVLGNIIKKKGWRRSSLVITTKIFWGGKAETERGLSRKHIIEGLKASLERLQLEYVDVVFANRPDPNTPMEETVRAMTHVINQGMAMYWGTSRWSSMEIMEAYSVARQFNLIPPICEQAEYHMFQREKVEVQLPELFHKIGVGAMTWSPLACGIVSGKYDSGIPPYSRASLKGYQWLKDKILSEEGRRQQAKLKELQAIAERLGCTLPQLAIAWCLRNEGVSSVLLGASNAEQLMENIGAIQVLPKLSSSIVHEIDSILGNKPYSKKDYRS
Chain of Alpha-2C adrenergic receptor (Homo sapiens) (P18825 whole entry, looked up): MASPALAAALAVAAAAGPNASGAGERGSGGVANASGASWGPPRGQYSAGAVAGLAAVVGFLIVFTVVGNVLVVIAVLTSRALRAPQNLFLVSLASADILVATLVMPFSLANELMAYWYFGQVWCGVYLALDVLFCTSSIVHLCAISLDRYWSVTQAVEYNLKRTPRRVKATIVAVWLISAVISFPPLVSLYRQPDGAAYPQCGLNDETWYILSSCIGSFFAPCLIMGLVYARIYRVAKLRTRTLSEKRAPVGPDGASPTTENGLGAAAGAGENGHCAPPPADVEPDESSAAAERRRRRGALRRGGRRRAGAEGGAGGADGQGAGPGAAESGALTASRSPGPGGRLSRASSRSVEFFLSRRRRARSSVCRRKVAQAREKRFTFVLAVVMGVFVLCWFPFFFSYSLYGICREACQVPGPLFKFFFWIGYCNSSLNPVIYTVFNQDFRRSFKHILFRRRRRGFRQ

## COc1ccc(-c2nnn(CC(=O)c3ccc4c(c3)OCCO4)n2)cc1OC
[1]
  cell count: 507
  inhibition: -17.7% (inactive)
[2]
  inhibition of aggregation: -8.1% (inactive)
  nuclei count: 122%
[3]
  inhibition: 17.9% (inactive)
  nuclei count: 126%
[4]
  fluorescence slope: -0.48 (inactive)
[5]
  NADPH fluorescence slope: -4.4e-05 (inactive)
[6]
  slope: 0.00479 (inactive)
[7]
  inhibition: 19.3% (inactive)
[8]
  inhibition: 19.3% (inactive)

## CCCOc1ccc(N2CC(C(=O)Nc3ccc4c(c3)OCO4)CC2=O)cc1 (centres undefined)
[1]
  cell count: 520
  inhibition: -5% (inactive)
[2]
  inhibition of aggregation: 14.9% (inactive)
  nuclei count: 81%
[3]
  inhibition: -12.8% (inactive)
  nuclei count: 81.9%
[4]
  fluorescence slope: -0.444 (inactive)
[5]
  NADPH fluorescence slope: -2.5e-06 (inactive)
[6]
  slope: 0.00561 (inactive)
[7]
  inhibition: 3.94% (inactive)
[8]
  inhibition: 6.03% (inactive)

## CCOCCCNC(=O)CN1CCN(Cc2ccccc2C)C1=O
[1]
  cell count: 600
  inhibition: -4.4% (inactive)
[2]
  inhibition of aggregation: -25.9% (inactive)
  nuclei count: 108%
[3]
  inhibition: -42% (inactive)
  nuclei count: 117%
[4]
  fluorescence slope: -0.574 (inactive)
[5]
  NADPH fluorescence slope: -5.1e-05 (inactive)
[6]
  slope: 0.00699 (inactive)
[7]
  inhibition: -1.33% (inactive)
[8]
  inhibition: 19.7% (inactive)

## CCC1(C)Cc2c(C#N)c(N)n(N)c(=S)c2CO1 (centres undefined)
[1]
  cell count: 795
  inhibition: 1.1% (inactive)
[2]
  inhibition of aggregation: -11.2% (inactive)
  nuclei count: 97.6%
[3]
  inhibition: -97% (inactive)
  nuclei count: 106%
[4]
  fluorescence slope: -0.422 (inactive)
[5]
  NADPH fluorescence slope: -4.6e-05 (inactive)
[6]
  slope: 0.00514 (inactive)
[7]
  inhibition: 9.11% (inactive)
[8]
  inhibition: 22.9% (inactive)

## COc1ccccc1CNS(=O)(=O)c1ccc(NC(C)=O)cc1
[1]
  cell count: 601
  inhibition: 8.1% (inactive)
[2]
  inhibition of aggregation: -1.3% (inactive)
  nuclei count: 110%
[3]
  inhibition: -57.3% (inactive)
  nuclei count: 109%
[4]
  fluorescence slope: -0.411 (inactive)
[5]
  NADPH fluorescence slope: -4.2e-05 (inactive)
[6]
  slope: 0.00719 (inactive)
[7]
  inhibition: 6.03% (inactive)
[8]
  inhibition: 6.94% (inactive)

## O=C(CCNS(=O)(=O)c1cccs1)Nc1ccccc1F
[1]
  cell count: 714
  inhibition: -16.8% (inactive)
[2]
  inhibition of aggregation: -2.2% (inactive)
  nuclei count: 102%
[3]
  inhibition: -9.8% (inactive)
  nuclei count: 109%
[4]
  fluorescence slope: -0.3 (inactive)
[5]
  NADPH fluorescence slope: -6.3e-05 (inactive)
[6]
  slope: 0.00565 (inactive)
[7]
  inhibition: 6.58% (inactive)
[8]
  inhibition: 7.01% (inactive)

## COC(=O)CCCCCc1ccc(C(C)=O)s1
[1]
  cell count: 350
  inhibition: -6.3% (inactive)
[2]
  inhibition of aggregation: 10.5% (inactive)
  nuclei count: 101%
[3]
  inhibition: -65.9% (inactive)
  nuclei count: 120%
[4]
  fluorescence slope: -0.496 (inactive)
[5]
  NADPH fluorescence slope: -3.1e-05 (inactive)
[6]
  slope: 0.00508 (inactive)
[7]
  inhibition: 16.6% (inactive)
[8]
  inhibition: 15.4% (inactive)

## Cn1c(=O)[nH]c(=O)c2c1nc(N1CCNCC1)n2CCOc1ccccc1
[1]
  cell count: 321
  inhibition: -3.8% (inactive)
[2]
  inhibition of aggregation: 2.5% (inactive)
  nuclei count: 104%
[3]
  inhibition: -91.3% (inactive)
  nuclei count: 124%
[4]
  fluorescence slope: -0.513 (inactive)
[5]
  NADPH fluorescence slope: 4.4e-05 (inactive)
[6]
  slope: 0.00611 (inactive)
[7]
  inhibition: -11.6% (inactive)
[8]
  inhibition: 1.53% (inactive)

## COc1cc(NC(=O)CN(c2cc(C)cc(C)c2)S(=O)(=O)c2c(C)noc2C)cc(OC)c1
[1]
  cell count: 541
  inhibition: 2.3% (inactive)
[2]
  inhibition of aggregation: -25% (inactive)
  nuclei count: 80.6%
[3]
  inhibition: -42.2% (inactive)
  nuclei count: 118%
[4]
  fluorescence slope: -0.619 (inactive)
[5]
  NADPH fluorescence slope: 2.8e-05 (inactive)
[6]
  slope: 0.00758 (inactive)
[7]
  inhibition: 18.7% (inactive)
[8]
  inhibition: 19.5% (inactive)

## COc1ccc(-c2ccc(-c3noc(-c4ccccc4)n3)c(OC)n2)cc1
[1]
  cell count: 359
  inhibition: 1.8% (inactive)
[2]
  inhibition of aggregation: -12.7% (inactive)
  nuclei count: 84.2%
[3]
  inhibition: 5% (inactive)
  nuclei count: 88.8%
[4]
  fluorescence slope: -0.0356 (inactive)
[5]
  NADPH fluorescence slope: -4.5e-06 (inactive)
[6]
  slope: 0.0074 (inactive)
[7]
  inhibition: -7.23% (inactive)
[8]
  inhibition: -29.4% (inactive)

## CC1CCCCC1NC(=O)CN1CCN(Cc2ccccc2Cl)C1=O (centres undefined)
[1]
  cell count: 667
  inhibition: -0.2% (inactive)
[2]
  inhibition of aggregation: 10.7% (inactive)
  nuclei count: 64.8%
[3]
  inhibition: -22.2% (inactive)
  nuclei count: 98.9%
[4]
  fluorescence slope: -0.455 (inactive)
[5]
  NADPH fluorescence slope: -6.3e-05 (inactive)
[6]
  slope: 0.00454 (inactive)
[7]
  inhibition: 10.1% (inactive)
[8]
  inhibition: 20.3% (inactive)

## CCc1noc(C)c1C(=O)NCCc1ccc(OC)c(OC)c1
[1]
  cell count: 395
  inhibition: 3.7% (inactive)
[2]
  inhibition of aggregation: -16.2% (inactive)
  nuclei count: 121%
[3]
  inhibition: 11.4% (inactive)
  nuclei count: 96.9%
[4]
  fluorescence slope: -0.468 (inactive)
[5]
  NADPH fluorescence slope: -4.2e-06 (inactive)
[6]
  slope: 0.00531 (inactive)
[7]
  inhibition: 14.3% (inactive)
[8]
  inhibition: 19.8% (inactive)

## CC1=C(C(=O)Nc2ccccc2)C(c2ccco2)C(C#N)=C(SCC(=O)Nc2cccc(C)c2C)N1 (centres undefined)
[1]
  cell count: 625
  inhibition: 15.7% (inactive)
[2]
  inhibition of aggregation: 16% (inactive)
  nuclei count: 89.5%
[3]
  inhibition: -16.6% (inactive)
  nuclei count: 129%
[4]
  fluorescence slope: -0.412 (inactive)
[5]
  NADPH fluorescence slope: -1.1e-05 (inactive)
[6]
  slope: 0.00681 (inactive)
[7]
  inhibition: 9.65% (inactive)
[8]
  inhibition: 21.2% (inactive)

## CCOC(=O)CSc1nnc(NCC(=O)OC(C)C)c(=O)[nH]1
[1]
  cell count: 634
  inhibition: 7.2% (inactive)
[2]
  inhibition of aggregation: 3.7% (inactive)
  nuclei count: 100%
[3]
  inhibition: -81.4% (inactive)
  nuclei count: 144%
[4]
  fluorescence slope: -0.573 (inactive)
[5]
  NADPH fluorescence slope: 3.9e-05 (inactive)
[6]
  slope: 0.00694 (inactive)
[7]
  inhibition: 9.31% (inactive)
[8]
  inhibition: 3.05% (inactive)
